# Experimental data published in PubChem BioAssay (NCI).
# About 83,000 compounds went through this panel and 20% of them were active in at least one assay; those are over-represented in the sample as a whole.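 The test compound was applied at a single concentration to cells in 96-well plates for 48 hours, and percent growth was recorded.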 Activity calls are given as the source filed them. How the source made its calls: active means growth percent below 10; inactive means the rest.
# Test system: ACHN renal
# Assay: NCI-60 one-dose screen, 48 h (100 = growth as untreated, 0 = no growth, -100 = all killed)
# Settings: 10 µM unless noted
row,Structure (SMILES),growth
1,CCN(CC)CCOc1nc2c3ccc(Cl)cc3nn2c2ccccc12,8.93% (active)
2,C=C(c1ccc(C(=O)O)cn1)c1cc2c(cc1C)C(C)(C)CCC2(C)C,91.8% (inactive)
3,CCn1cc(C(=O)NN=C2CCCCCC2)c(=O)c2ccc(C)nc21,84.7% (inactive)
4,Cc1c2cc[nH]c(=O)c2c(C)c2c1[nH]c1ccc(OC(=O)c3ccccc3)cc12,-9.28% (active)
5,C#Cc1cccc(Nc2nc3ccc([N+](=O)[O-])cc3nc2Nc2cccc(C#C)c2)c1,-1.34% (active)
6,COc1cccc(C(=O)OCC(O)C(=O)NC23CC4CC(CC(C4)C2)C3)c1 (stereo not given),97.2% (inactive)
7,COc1ccc2cc(Cn3cc[n+](Cc4ccc5ccccc5c4)c3)ccc2c1,98.8% (inactive)
8,Cc1ccc(C(=O)c2ccc(CC(=O)N/N=C/c3ccc(O)cc3O)n2C)cc1,16.5% (inactive)
9,O=C(Nc1ccccc1)c1sc(-c2ccccc2)cc1O,93.1% (inactive)
10,COC(=O)c1ccc2c(c1)c1c(C)c3ccncc3c(C)c1n2C,14.8% (inactive)
11,O=C(O)c1cccc(N/C=C/C(=O)c2cc3cc(Br)ccc3oc2=O)c1,102% (inactive)
12,O=C(N/N=C/c1ccc([N+](=O)[O-])cc1)c1ccc2nc(-c3ccc(Cl)cc3)[nH]c2c1,32.3% (inactive)
13,CCCCN1C(=O)/C(=c2\sc3n(c2=O)NC2C(N=3)N(CC)C(=O)N2CC)c2ccccc21 (stereo not given),48.4% (inactive)
14,CNCc1cccc2c1OCCOCCN(C)C(=O)CN(C)S(=O)(=O)c1ccc(cc1)-c1cnc(N)c(n1)C(=O)N2,-2.97% (active)
15,COc1ccccc1-n1c(-c2cc(O)ccc2C)cn2c3c(=O)[nH]c(=O)n(C)c3nc12,27.1% (inactive)
16,COc1ccc(NC(=O)c2sc3nc(C)c(C(O)c4ccccc4)cc3c2N)cc1 (stereo not given),45.2% (inactive)
17,COc1cc(C2C3=C(COC3=O)N(CCO)c3cc4c(cc32)OCCO4)cc(OC)c1OC (stereo not given),20.7% (inactive)
18,C/C(=C(/c1ccc(Cl)cc1)c1ccc(OCCCN(C)C)cc1)c1ccc(Cl)cc1,104% (inactive)

row,Structure (SMILES),growth
1,O=C(CSc1nc2ccc([N+](=O)[O-])cc2[nH]1)Nc1ccc(Br)cc1,52.6% (inactive)
2,C[N+](C)(C/C=C/c1ccccc1)Cc1ccccc1,99.4% (inactive)
3,C/C(=C(\c1ccc(OCCN2CCCCCC2)cc1)c1ccc(OC(=O)Cc2ccccc2)cc1)c1ccc(Cl)cc1,62.3% (inactive)
4,COc1ccc2c(c1)c(-c1nonc1-c1c[nH]c3ccc(Br)cc13)cn2C,43.7% (inactive)
5,CCCCCCCCn1ccc2cc(NC(=O)Cn3cc(CN4CCN(CC)CC4)nn3)ccc21,111% (inactive)
6,C#CC#CC#CC#CC#CC#CC#CC#CC[C@H]1OC[C@@H](COC(=O)O[C@@H](C(=O)O[C@H]2C[C@@]3(O)[C@@H](OC(=O)c4ccccc4)[C@@H]4[C@]5(OC(C)=O)CO[C@@H]5C[C@H](O)[C@@]4(C)C(=O)[C@H](OC(C)=O)C(=C2C)C3(C)C)[C@@H](NC(=O)c2ccccc2)c2ccccc2)O1,89.9% (inactive)
7,Cc1cc(C)cc(Nc2ccc([N+](=O)[O-])c(NCCN3CCOCC3)n2)c1,30.4% (inactive)
8,CCN=C1C=CC(=C(c2ccc(N(C)C)cc2)c2ccc(N(C)C)cc2)c2ccccc21,-9.84% (active)
9,CCOC(=O)Cn1c(=O)c2c3ccccc3n(C)c2n2nnc(-c3ccccc3)c12,91.8% (inactive)
10,COc1ccc2[nH]cc(-c3nc(-c4cn(C)c5ccncc45)cs3)c2c1,83.9% (inactive)
11,COc1ccc2nc(SCC(=O)Nc3ccccc3C)[nH]c2c1,94.4% (inactive)
12,CCCCNC1=C(OCC)C(=O)c2ccccc2C1=O,105% (inactive)
13,COc1ccc(C2=Nc3c/c(=C\c4c(O)[nH]c5cc(Cl)ccc45)ccc3=N2)cc1,76.9% (inactive)
14,Nc1ccc([N+](=O)[O-])cc1N=C/C=C/c1ccccc1,81.7% (inactive)
15,c1ccc(CNc2ccc3nc(CCC4CCCCC4)[nH]c3c2)cc1,87% (inactive)
16,COc1ccc2c(c1)c(-c1cc(-c3cn(C)c4ccc(OC)cc34)on1)cn2C,89.9% (inactive)
17,C#CC#CC#CC#CC#CC#CC#CC#CC[C@H]1OC[C@H](COC(=O)O[C@@H](C(=O)O[C@H]2C[C@@]3(O)[C@@H](OC(=O)c4ccccc4)[C@@H]4[C@]5(OC(C)=O)CO[C@@H]5C[C@H](O)[C@@]4(C)C(=O)[C@H](OC(C)=O)C(=C2C)C3(C)C)[C@@H](NC(=O)c2ccccc2)c2ccccc2)O1,87.6% (inactive)
